MazEF act: MazEF (E. coli) toxin RNase activation; activation, % at 20 µM; FAM/BHQ RNA-DNA oligo cleavage fluorescence, 5 h; P0AE70; hit rate 0.32% among 350,000; in the data active means activation above about 50%
Target sequence (P0AE70 whole entry, looked up): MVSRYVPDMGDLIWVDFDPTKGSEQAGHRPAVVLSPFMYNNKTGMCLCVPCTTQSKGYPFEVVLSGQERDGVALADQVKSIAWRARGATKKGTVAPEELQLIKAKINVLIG
VHR inh abs: blocks human VHR1 dual specificity phosphatase; inhibition, % at 13.3 µM; hit rate 0.52% among 290,000; P51452; recombinant VHR phosphatase, pNPP absorbance; in the data active means inhibition above about 50%
Target sequence (P51452 whole entry, looked up): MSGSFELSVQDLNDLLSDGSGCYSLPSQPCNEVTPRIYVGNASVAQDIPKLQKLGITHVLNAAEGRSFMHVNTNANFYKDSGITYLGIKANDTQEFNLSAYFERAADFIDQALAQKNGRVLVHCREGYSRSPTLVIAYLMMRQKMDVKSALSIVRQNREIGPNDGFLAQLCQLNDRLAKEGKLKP
Bead autofluor: counter-screen for toxin protease inhibitors: compound fluorescence; compound autofluorescence counterscreen, microsphere flow cytometry; stronger effect = higher value; AID 624483; hit rate 3.1% among 360,000; fluorescence intensity (concentration not given with the values); in the data active means fluorescence intensity above about 16000; inconclusive means no clear call, values can overlap the other calls
BoNT-F LC inh: BoNT F light chain protease inhibition | inhibition, % at 10 µM | Multiplex microsphere protease cleavage assay, flow cytometry | hit rate 0.22% among 360,000; in the data active means inhibition above about 35%, passing the limit was not always enough; inconclusive means no clear call, values can overlap the other calls; further: plate controls were buffer without enzyme for full effect and enzyme alone for no effect
BoNT A protease: blocks Botulinum neurotoxin A light chain protease; multiplex microsphere protease substrate cleavage, flow cytometry; inhibition, % at 10 µM; hit rate 0.17% among 360,000; further: plate controls were buffer without enzyme for full effect and enzyme alone for no effect
Anthrax LF prot: blocks Bacillus anthracis lethal factor protease; multiplex microsphere protease cleavage assay, LF; P15917; inhibition, % at 10 µM; hit rate 0.12% among 360,000; AID 588501; further: plate controls were buffer without enzyme for full effect and enzyme alone for no effect
Numbers without * were called inactive; ? = inconclusive; nt = not tested or not shown. Rows were chosen to be rich in hits. Some 4.1% of all compounds tested hit in one or more screens of this group. Unless noted, no stated cut-off is given here; in the data, active means inhibition above about 30%; inconclusive means no clear call, values can overlap the other calls; inactive means below that.

SMILES | MazEF act | VHR inh abs | Bead autofluor | BoNT-F LC inh | BoNT A protease | Anthrax LF prot
COc1ccccc1-c1noc(-c2ccccc2C(=O)Nc2cccnc2)n1 | 1.7 | 22.9 | 22521* | 2.0 | 2.2 | 2.5
COc1ccc(CCNC(=O)c2noc3c2CCCC3)cc1OC | -12.0 | -3.9 | 21948* | -0.2 | 1.5 | 2.1
CCN(CC)c1ccc(C=Nc2ccccc2C)c(O)c1 | 3.8 | 2.1 | 6889 | 19.3 | 50.8* | 33.5*
COc1ccc(-c2ccnc3nc(-n4cccc4)nn23)cc1 | -52.2 | -4.4 | 20861* | -3.1 | -2.6 | -1.9
CN(C)Cc1cn(CCC(=O)O)c2ccccc12 | 1.1 | nt | 24504* | -5.6 | -1.2 | 1.1
COc1cccc2c1OC[C@@H](CO)[C@H]2N(C)C(=O)Nc1ccc(Cl)cc1 | 0.0 | 14.4 | 21011* | 9.6 | 5.5 | -0.9
COc1ccc(CC(NC(C)=O)C(=O)NC2CCN(C(=O)c3ccc([N+](=O)[O-])cc3)CC2)cc1OC (stereo not drawn) | -6.9 | 15.0 | 4035 | 2.0 | -0.2 | -3.9
Cc1c(N=C2N=C(NC(=O)Nc3ccc(Cl)cc3)c3ccccc32)c(=O)n(-c2ccccc2)n1C | 87.7* | 3.1 | 4387 | 0.4 | 0.2 | -6.8
CCOC(=O)Nc1ccc2c(c1)N(C(=O)CCN(CC)CC)c1ccccc1S2=O (stereo not drawn) | 0.9 | nt | 3747 | 13.1 | -2.3 | -4.4
Nc1cc(N)nc(SCC(=O)NCC2CCCO2)n1 (stereo not drawn) | -2.8 | 15.3 | 20538* | -1.3 | ? | -0.8
CCCCNC(=S)N(C)/N=C/c1c(C)[nH]c2ccccc12 | 12.3 | 2.6 | 5277 | -29.3 | 32.4* | 5.4
COc1ccc(NS(=O)(=O)c2ccc3c(c2)N(C(C)=O)CCO3)cc1 | -29.5 | 31.6 | 5851 | 2.5 | -0.1 | 0.6
COc1ccc(-c2cc(C(=O)Nc3c(C)nn(Cc4ccccc4)c3C)no2)cc1 | -8.6 | 19.9 | 24465* | -5.5 | -1.8 | -1.5
Cc1ccc(Cl)cc1NC(=O)CNC(=O)N1CC(=O)Nc2ccccc21 | 1.0 | 56.8* | 5573 | 11.7 | 1.9 | -0.8
c1coc(CNc2c3c(nc4ncnn24)CCC3)c1 | -4.6 | 0.2 | 20732* | 6.7 | 5.9 | -3.2
Nc1nonc1C(=O)NCCNCc1c(OCc2ccccc2F)ccc2ccccc12 | 58.5* | 14.6 | 11191 | -9.1 | 0.1 | -7.6
COCCNC(=O)C1(C)CCN(C(=O)c2cc(-c3ccccc3)cs2)C1 (stereo not drawn) | nt | nt | 2934 | 3.9 | 0.2 | 3.7
O=C(c1cc(-c2ccccc2)nc2ccccc12)N1N=C(C(F)F)CC1(O)C(F)F (stereo not drawn) | 5.7 | -23.9 | 26128* | -11.1 | -7.3 | -3.3
COc1ccc2c(c1)C(C1=C(O)CC(C)(C)CC1=O)C1=C(CC(C)(C)CC1=O)O2 (stereo not drawn) | 5.0 | 3.0 | 24480* | -4.3 | -3.8 | -4.0
COc1ccc(N2CCN(C(=O)CSc3nnc(-c4cc5ccccc5cc4O)n3C)CC2)cc1 | -7.0 | 26.1 | 16210* | -14.6 | 17.0 | -11.4
O=C(CN1CCN(c2ccccn2)CC1)Nc1cc(F)ccc1F | 9.5 | nt | 3897 | -21.5 | -2.3 | 16.7
Cc1cccn2c(=O)c(C=O)c(N3CCCCCC3)nc12 | -5.6 | 8.7 | 19642* | 0.9 | 0.9 | -4.2
Cn1c(-c2ccc3c(c2)OCO3)cnc1NCc1ccc(Cl)cc1 | 4.2 | 22.1 | 21164* | -4.1 | -1.8 | -10.6
CCCn1c(NC(=O)c2ccccc2)nc2ccccc21 | -19.6 | 25.5 | 2953 | -0.5 | -0.9 | -1.8
Cc1ccc2c(c1)N(CC(=O)NCc1cccs1)C(=O)CO2 | 3.9 | 10.5 | 9907 | -7.0 | -0.9 | -1.0
OC(c1cc(F)cc(Cl)c1)c1ncc(-c2ccc3ccccc3c2)[nH]1 (stereo not drawn) | nt | nt | 3913 | -12.5 | -0.8 | -7.4
O=c1oc2ccccc2cc1-c1csc(Cc2nc(-c3ccc(Br)cc3)cs2)n1 | -11.5 | -4.4 | 16508* | -0.5 | ? | 0.9
Cc1ccnc(SCC(=O)N2CCN(c3ccccc3)CC2)n1 | 0.0 | 17.8 | 21477* | 3.3 | 1.8 | -5.6
COC(=O)c1ccccc1S(=O)(=O)N1CCC(C(=O)NCc2ccco2)CC1 | 0.5 | nt | nt | nt | nt | nt
O=C(c1ccco1)c1cc2c(ccc3ccccc32)oc1=O | 5.0 | 18.8 | 22410* | 2.8 | 2.8 | 3.2

From PubChem
